About 500 (1.3%) of roughly 39,000 compounds were called active. The full list was thinned out, with actives kept by preference.
test system: S. aureus RN4220; test: growth inhibition call (relative growth <= 0.2); conditions: 50 µM

Structure (SMILES) | growth inhibition call
Cc1ccc(S(=O)(=O)N(C)C[C@H]2Oc3ccc(NC(=O)Nc4cccc5ccccc45)cc3C(=O)N([C@@H](C)CO)C[C@@H]2C)cc1 | inactive
COCC#Cc1ccc([C@H]2[C@H](CO)N3C(=O)CN(C(=O)C4CCOCC4)C[C@@H]23)cc1 | inactive
COc1ccc(-n2nc(CCC(=O)N(C)O)cc2-c2ccc(Cl)cc2)cc1 | inactive
CS(=O)(=O)N1CCn2cc(Cn3cncn3)nc2C1 | inactive
N#C[C@@H]1N[C@@H](CO)[C@@H]1c1ccccc1 | inactive
COc1ccc2c3c([nH]c2c1)[C@@H](CO)N(Cc1ccc(cc1)Cl)C[C@]13CCN(CC1)Cc1ccccc1 | inactive
CCS(=O)(=O)Nc1ccc2c(c1)C(=O)N(C)C[C@H](OC)[C@@H](C)CN(Cc1nccs1)[C@H](C)CO2 | inactive
COC1C=COC2(C)Oc3c(C)c(O)c4c(O)c(c(C=NN5CCN(C6CCCC6)CC5)c(O)c4c3C2=O)NC(=O)C(C)=CC=CC(C)C(O)C(C)C(O)C(C)C(OC(C)=O)C1C (stereo unspecified) | inactive
C[C@H](CO)N1C[C@H](C)[C@H](CN(C)S(=O)(=O)c2cn(C)cn2)Oc2ncc(-c3cc4ccccc4o3)cc2C1=O | inactive
C[C@]1(C(=O)NCC(F)(F)F)c2ccccc2C(=O)N(Cc2cc(C(F)(F)F)cc(C(F)(F)F)c2)[C@H]1c1ccc(CO)cc1 | inactive
C[C@H]1CN([C@@H](C)CO)C(=O)c2cccc(NC(=O)Nc3ccc(C(F)(F)F)cc3)c2O[C@@H]1CN(C)C(=O)Nc1ccc(F)cc1 | inactive
O=c1[nH]c2ccsc2c(=O)n1CCO | inactive
C[C@H]1CN([C@@H](C)CO)C(=O)c2cc(NC(=O)CCCN(C)C)ccc2O[C@H]1CN(C)Cc1ccc(C(=O)O)cc1 | inactive
COc1ccc(S(=O)(=O)N(C)C[C@@H]2OCc3cnnn3CCCC(=O)N([C@@H](C)CO)C[C@H]2C)cc1 | inactive
C=CC1=C(C(=O)O)N2C(=O)C(NC(=O)C(=NO)c3csc(N)n3)C2SC1 (stereo unspecified) | active
CC(C)CC#Cc1ccc2c(c1)O[C@H](CN(C)C(=O)Cc1cccnc1)[C@@H](C)CN([C@H](C)CO)S2(=O)=O | inactive
O=C1CCCNc2ccc(Cl)cc21 | inactive
C[C@H]1CN([C@@H](C)CO)C(=O)c2cc(NS(=O)(=O)c3cn(C)cn3)ccc2O[C@@H]1CN(C)S(=O)(=O)c1cn(C)cn1 | inactive
CC(C)C[C@@H]1NC(=O)[C@@H](C(C)C)NC(=O)[C@@H]2CCCN2C(=O)[C@@H](CC(=O)O)NC(=O)[C@@H](Cc2c[nH]c3ccccc23)NC1=O | inactive
COc1cc(OC)cc(-c2ccc([C@H]3CC(=O)C[C@@H](c4ccccc4)C34C(=O)OC(C)(C)OC4=O)cc2)c1 | inactive
Cc1cc(C2CCCCC2)n(O)c(=O)c1.NCCO | active
O=C(N[C@H](c1ccc(F)cc1)c1ccc2ccccc2n1)C1CCN(Cc2ccc(Oc3ccccc3)cc2)CC1 | inactive
C[C@@H]1CN([C@H](C)CO)S(=O)(=O)c2ccc(C#CCN(C)C)cc2O[C@@H]1CN(C)Cc1ccccn1 | inactive

Structure (SMILES) | growth inhibition call
C[C@H]1CN([C@@H](C)CO)C(=O)c2cc(NC(=O)Nc3ccc(C(F)(F)F)cc3)ccc2O[C@H]1CN(C)Cc1ccc2c(c1)OCO2 | active
CC1CN(c2c(F)c(F)c3c(=O)c(C(=O)O)cn(C4CC4)c3c2F)CC(C)N1 (stereo unspecified) | active
CC(C)(Sc1cc(C(C)(C)C)c(O)c(C(C)(C)C)c1)Sc1cc(C(C)(C)C)c(OC(=O)CCC(=O)O)c(C(C)(C)C)c1 | inactive
C[C@@H]1CN([C@@H](C)CO)S(=O)(=O)c2ccc(C#Cc3ccncc3)cc2O[C@H]1CN(C)C(=O)C1CCOCC1 | inactive
C[C@@H]1CCCCO[C@@H](CN(C)C(=O)Nc2ccccc2)[C@@H](C)CN([C@@H](C)CO)C(=O)c2cc(NC(=O)Nc3ccc(C(F)(F)F)cc3)ccc2O1 | inactive
C[C@@H]1CN([C@@H](C)CO)C(=O)c2cc(NC(=O)Cn3cnnn3)ccc2O[C@H]1CN(C)CC1CCCCC1 | inactive
CO[C@H]1CN(C)C(=O)c2ccc(NS(=O)(=O)c3ccccc3C)cc2OC[C@@H](C)N(S(C)(=O)=O)C[C@@H]1C | inactive
C[C@H]1CN([C@@H](C)CO)C(=O)c2cccc(NS(=O)(=O)c3ccc(F)cc3)c2O[C@H]1CN(C)Cc1ccc(Cl)c(Cl)c1 | inactive
Cc1ccc(C(=O)N(CCCN)[C@@H](c2nc3cc(Cl)ccc3c(=O)n2Cc2ccccc2)C(C)C)cc1 | active
C=c1ccc(C)cc1=C1NN=C(NC(=O)c2ccc(S(=O)(=O)N(CCOC)CCOC)cc2)O1 | inactive
CCCN(C)C[C@H]1OCCCC[C@H](C)Oc2ccc(NC(=O)Nc3ccc(C(F)(F)F)cc3)cc2C(=O)N([C@@H](C)CO)C[C@H]1C | active
CCNC(=O)C[C@@H]1CC[C@H](NC(=O)C2CCOCC2)[C@@H](CO)O1 | inactive
CNC[C@H]1OCCCC[C@@H](C)Oc2ccc(NC(=O)Nc3ccc(C(F)(F)F)cc3)cc2C(=O)N([C@H](C)CO)C[C@@H]1C | inactive
C[C@H](CO)N1C[C@H](C)[C@@H](CN(C)Cc2ccc(C(=O)O)cc2)Oc2ccc(NC(=O)Cn3cnnn3)cc2C1=O | inactive
O=C(Nc1ccc(Cl)cc1C(=O)c1ccc(Cl)cc1)c1cc(Br)ccc1NS(=O)(=O)c1ccc(Cl)cc1 | inactive
COc1ccc(NC(=O)Nc2cccc3c2O[C@@H](CN(C)S(C)(=O)=O)[C@H](C)CN([C@@H](C)CO)C3=O)cc1 | inactive
COc1ccc(NC(=O)N(C)C[C@H]2OCCCC[C@H](C)Oc3ccc(NC(=O)c4ccncc4)cc3C(=O)N([C@@H](C)CO)C[C@@H]2C)cc1 | inactive
CCn1cc(C(=O)O)c(=O)c2cc(F)c(N3CCN(C(=S)Nc4cc(C(F)(F)F)ccc4Cl)CC3)cc21 | inactive
CCCN(C)C[C@@H]1OCCCC[C@@H](C)Oc2ccc(NC(=O)Nc3ccc(C(F)(F)F)cc3)cc2C(=O)N([C@H](C)CO)C[C@H]1C | active
O=C(C[C@H]1CC[C@H]2[C@@H](COC[C@@H](O)CN2C(=O)Nc2cccc(Cl)c2)O1)NCc1ccccc1F | inactive
CCCN(C)C[C@H]1OCCCC[C@@H](C)Oc2ccc(NC(=O)Nc3ccc(OC)cc3)cc2C(=O)N([C@H](C)CO)C[C@@H]1C | inactive
Cc1nn(C)c2c1[C@@H](c1ccc(C(F)(F)F)cc1)C(C#N)C(=N)O2 (stereo partly specified) | inactive
COc1ccc(NC(=O)N(C)C[C@@H]2Oc3c(NS(C)(=O)=O)cccc3C(=O)N([C@H](C)CO)C[C@H]2C)cc1 | inactive

Reference: the antibiotic and cytotoxicity screens of Wong et al. (2023)
